Data as given in PubChem BioAssay (NCATS).
Records with an inconclusive call do not appear. Entries that show only a call come without a potency. The source made the active and inactive calls. Calls follow the shape of the dose curve; as a rule, active = well fitted inhibition curve with a large enough effect; inconclusive = small, poorly fitted or top-dose-only effect; inactive = no such curve, though single readings can be large or run the other way.

biological target: Protein phosphatase 1D (Homo sapiens) (UniProt O15297); assay: RapidFire Mass Spectrometry qHTS Assay for Modulators of WT P53-Induced Phosphatase 1 (WIP1) (AID 1347424); conditions: WIP1 dephosphorylation of phosphopeptide, RapidFire MS; series mostly up to 63 µM;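 also: amount of dephosphorylated VEPPL-S-QETFS peptide product formed by WIP1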
Sequence (O15297 whole entry, looked up): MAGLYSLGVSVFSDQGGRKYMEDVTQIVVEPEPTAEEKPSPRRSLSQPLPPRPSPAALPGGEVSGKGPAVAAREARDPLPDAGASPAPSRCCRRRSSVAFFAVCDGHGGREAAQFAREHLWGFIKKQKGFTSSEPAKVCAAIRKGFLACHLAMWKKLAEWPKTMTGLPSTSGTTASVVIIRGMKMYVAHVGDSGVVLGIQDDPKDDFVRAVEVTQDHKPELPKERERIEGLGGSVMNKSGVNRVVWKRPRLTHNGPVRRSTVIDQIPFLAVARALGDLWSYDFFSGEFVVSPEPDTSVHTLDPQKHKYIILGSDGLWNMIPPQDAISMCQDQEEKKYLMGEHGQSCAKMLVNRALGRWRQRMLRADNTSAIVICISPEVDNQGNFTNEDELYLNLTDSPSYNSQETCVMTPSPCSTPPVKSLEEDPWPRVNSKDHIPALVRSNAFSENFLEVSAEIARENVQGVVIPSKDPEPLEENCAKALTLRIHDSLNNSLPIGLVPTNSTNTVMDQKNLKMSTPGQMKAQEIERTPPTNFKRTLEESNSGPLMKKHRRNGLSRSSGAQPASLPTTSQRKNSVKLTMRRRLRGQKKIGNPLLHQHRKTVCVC
Method in brief: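 10 nM WIP1 preincubated with compounds 1 hr at room temperature in pH 7.5 Tris buffer with 30 mM MgCl2, 1 mM TCEP; 2 uM VEPPL-pS-QETFS phosphopeptide for 5 min, formic acid quench; dephosphorylated product quantified by RapidFire MS against labelled standard.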

Compound	Potency
O=C(CCCl)NCc1ccccc1	inactive
Brc1ccccc1-c1ccccc1	inactive
O=C(O)C1CCC1	inactive
CCC(=O)Oc1ccc2c(c1)CC[C@@H]1[C@@H]2CC[C@@]2(C)[C@H]1C[C@@H](OC(=O)CC)[C@@H]2OC(=O)CC	inactive
C[C@@H](C1=C(CCN(C)C)Cc2ccccc21)c1ccccn1	inactive
CC(C)C(=O)OCc1cccc(OC(=O)[C@@H]2N3C(=O)[C@@H](NC(=O)Cc4ccccc4)[C@H]3SC2(C)C)c1	inactive
COc1cc2c(cc1OC)CN(C(=O)[C@H](C)N[C@@H](CCc1ccccc1)C(=O)O)[C@H](C(=O)O)C2	inactive
CC(C)C(=O)Nc1cccc(C2CN3CCSC3=N2)c1 (stereo not drawn)	inactive
Fc1ccc(C(c2ccc(F)cc2)N2CCNCC2)cc1	inactive
CC[C@@H]([C@H](C)O)n1ncn(-c2ccc(N3CCN(c4ccc(OC[C@@H]5CO[C@@](Cn6cncn6)(c6ccc(F)cc6F)C5)cc4)CC3)cc2)c1=O	inactive
CN1N=C(C(N)=O)CCC1=O	inactive
Cc1c(F)cc2c(=O)c(C(=O)O)cn3c2c1CCC3C (stereo not drawn)	inactive
CN1Cc2cc(C(=O)N3CCC(C4CCNCC4)CC3)ccc2NC(CC(=O)O)C1=O (stereo not drawn)	inactive
CCCC(CCC)(C(=O)OCC)C(=O)OCC	inactive
CCCCCC(=O)O[C@]1(C(C)=O)CC[C@H]2[C@@H]3CCC4=CC(=O)CC[C@]4(C)[C@H]3CC[C@@]21C	inactive
CCOc1ncc(F)c(=O)[nH]1	inactive
Nc1nnnn1-c1ccccc1	inactive
CCN(CC)CC(=O)Oc1ccc(NC(C)=O)cc1	inactive
